Rows were chosen to be rich in hits. Some 1.4% of all compounds tested hit in one or more screens of this group.
Mtb MbtI inh: inhibitors of Mycobacterium tuberculosis siderophore enzyme MbtI. purified MbtI enzyme, fluorescence intensity read-out. P9WFX0. inhibition, % (test concentration not listed). 0.89% of 100,000 active; in the data active means inhibition mostly above about 56%, no sharp cut-off; inactive means mostly below about 77%
AID504770: E. coli YBA685 growth inhibition, screen for V. cholerae RctB inhibitors | E. coli YBA685 rctB-dependent plasmid, OD600 growth, 3 h; active compounds read low | z-score (no concentration beside the values) | 0.27% of 130,000 active | AID 504770; in the data active means z-score below about -2, passing the limit was not always enough
Mtb MenB inh: blocks the Mycobacterium tuberculosis MenB enzyme; 0.43% of 100,000 active; MenB enzyme assay, absorbance read-out; inhibition, % (concentration not given with the values); AID 540299; in the data active means inhibition above about 21%, passing the limit was not always enough
PV pol inh: inhibitors of poliovirus RNA polymerase binding and polymerization; % elongation, % (compound at 16.7 µg/mL); 0.66% of 150,000 active; poliovirus polymerase elongation, fluorescence polarization; active compounds read low; P03300; in the data active means % elongation below about 90%
Target sequence (P03300 1749-2209 limits assumed): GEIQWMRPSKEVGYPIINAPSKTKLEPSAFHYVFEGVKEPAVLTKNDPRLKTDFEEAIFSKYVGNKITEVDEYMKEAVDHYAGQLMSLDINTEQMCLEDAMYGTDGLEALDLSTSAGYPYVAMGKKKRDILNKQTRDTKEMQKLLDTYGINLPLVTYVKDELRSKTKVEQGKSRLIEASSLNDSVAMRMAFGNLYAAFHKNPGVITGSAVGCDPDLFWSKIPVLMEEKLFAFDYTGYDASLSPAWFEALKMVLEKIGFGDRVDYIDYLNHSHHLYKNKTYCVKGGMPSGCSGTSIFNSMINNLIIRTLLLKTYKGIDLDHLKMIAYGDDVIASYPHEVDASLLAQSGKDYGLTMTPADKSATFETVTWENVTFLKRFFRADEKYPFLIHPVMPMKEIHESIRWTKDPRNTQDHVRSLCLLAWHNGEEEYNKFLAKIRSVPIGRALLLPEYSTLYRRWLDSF
Numbers without * were called inactive; . = no result shown; ! = not confirmed by another sample.

SMILES	Mtb MbtI inh	AID504770	Mtb MenB inh	PV pol inh
N#Cc1c(Cl)nc(Cl)c(Cl)c1Cl	72	-3.5*	0	76*
O=C(O)c1cc2ccc3ccccc3c2s1	.	-0.4	.	.
Cc1ccccc1CN1CCc2c(OCC(=O)N3CCOCC3)cccc2C1=O	.	0.5	.	.
O=C(CSc1nnc(-c2ccoc2)c(-c2ccoc2)n1)c1ccc(N2CCCC2=O)cc1	21	0.15	25	97
O=C(O)c1cn(C2CC2)c2cc(N3CCN(C(=S)S)CC3)c(F)cc2c1=O	.	-8.3*	-77	102
C=C(C)CNC(=S)Nc1cc(Cl)ccc1Sc1nncn1C	79*	-0.75	-15	91
COC(=O)C1=C(C)NC(=O)/C1=C\c1ccc(C)cc1	14	2.6	-58	101
S=C(c1cccs1)N1CCOCC1	70*	0.45	-7	100
CN(C)S(=O)(=O)c1ccc(SCC(=O)NC(C)(C)C)nc1	44	1.7	-12	99
Oc1[nH]c2ccc(Br)cc2c1N=NC(=S)NCC1CCCO1 (stereo not drawn)	31	0	-11	90*
ClCc1nc2ccccc2[nH]1	.	0.6	.	.
CC(C)Sc1n[nH]c(=S)s1	98*	-0.5	-104	88*
Cc1ccc2nc(C(C)O)[nH]c2c1 (stereo not drawn)	-5	0.75	-2	97
Cc1ccccc1Nc1nc(N)nc(COC(=O)Cc2c[nH]c3ccccc23)n1	-9	0.2	-2	108
O=c1c2ccccc2n2c(-c3ccc(Cl)cc3)nnc2n1CCc1ccccc1	.	.	.	74*
CCOC(=O)c1c(Nc2ccc(OC)c(Cl)c2)n[nH]c1C	88*	3	-56	98
Cc1ccccc1-c1ocnc1C(=O)Nc1cccnc1	4	1.5	30*	102
S=c1[nH]nc(COc2ccccc2Cl)n1C1CC1	84*	0.65	-19	.
Cc1cc(C)c(C(=O)O)c(=O)[nH]1	12	0.6	-7	106
CC1CN(Cn2nc(C(=O)O)c3ccccc32)CC(C)O1 (stereo not drawn)	-5	-0.75	-22	100
COCCNC(=O)c1cc(-c2ccccc2O)no1	-9	0.85	-8	105
COc1ccc(Cn2c(=O)[nH]c3cc(C(=O)NC4CCN(Cc5ccccc5)CC4)ccc32)cc1	7	1.4	30*	104
COc1ccc(CCNC(=O)CCNc2ccccc2C)cc1OC	-2	-0.45	-17	101
COc1ccc(CCNC(=S)N2CCCC(C(F)(F)F)C2)cc1 (stereo not drawn)	84*	-0.5	-8	80*
CCOC(=O)c1sc(N(C)C(C)=O)nc1C	19	0.8	39*	99
SMILES	Mtb MbtI inh	AID504770	Mtb MenB inh	PV pol inh
NCCCn1cncn1	-5	0.2	8	96
CN(C)CCNc1ncnc2sc(-c3ccccc3)cc12	106	-1.1	-9	87*
CS(=O)(=O)NNc1nccc(-c2cccnc2)n1	87*	0.1	-18	101
Cc1ccc(Cn2c(=O)c3ccccc3n3c(SCC(=O)OC(C)(C)C)nnc23)cc1	10	-0.2	-6	99
O=C(COC(=O)c1ccncc1)NCc1ccccc1	-9	-3.5*	.	103
CCN(CC)C(=O)COc1ccc2c(CC(=O)O)coc2c1	-9	-2.6*	-6	104
Cc1cc(C)c(C(=O)O)c(=S)[nH]1	89*	-2.5*	-22	102
O=C(Sc1ccc(Cl)cc1)c1ccno1	65*	-0.55	-5	96
O=C(NC1CCN(Cc2ccccc2)CC1)c1ccc(Cn2c(=O)c3ccccc3n(Cc3ccc(Cl)cc3)c2=O)cc1	.	.	.	99
CCCN(CC(=O)Nc1ccccc1C(=O)NC1CC1)Cc1nnc(-c2ccco2)o1	11	-0.05	-16	104
CCN(CC)C(=O)COc1ccc2ccc(=O)oc2c1	-43	0.05	9	104
Cc1ccc(C(=O)OCC(=O)c2ccccc2)s1	-4	-0.5	-19	103
CC(=O)Nc1ccc(OC(=O)Cc2ccccc2)cc1	.	-0.2	.	.
COc1ccc(/C=C2\SC(=O)NC2=S)cc1OC	64*	1.5	-65	90
Cc1nn(CCC#N)c2c1P(=S)(N1c3ccccc3CC1C)/C(=C1\N(C)c3ccccc3C1(C)C)C=N2 (stereo not drawn)	57*	1.9	-60	98
O=C(Nc1ccccc1C(=O)O)c1ccccc1	55*	-0.1	.	.
Cc1ccc(C(=O)Sc2nc(C)cc(C)n2)cc1	78*	1.8	-8	103
Cc1ccccc1Nc1nnc(SCC(=O)NC(C)(C#N)C(C)C)s1 (stereo not drawn)	11	0.05	-18	114
CC(=NCCSCc1nc[nH]c1C)c1c(C)[nH]n(-c2nc3ccccc3s2)c1=O	3	-0.1	-12	103
Cc1cc2c(NC(=O)COCC(=O)O)cccc2nn1	2	0.1	8	65*
O=C1c2ccccc2C(=O)N1CCSC1=NN2CCS(=O)(=O)N=C2S1	29	1.7	1	84*
CNCC(O)COC1CCCCC1 (stereo not drawn)	-2	1.2	-56	102
CC(C)n1c2ccccc2c2nnc(SCC(=O)NCc3ccc4c(c3)OCO4)nc21	.	-0.25	.	.
COC(=O)c1ccccc1N1C(=O)C=CC1=O	.	-2.5*	.	.
C/C(=N\NC(=S)NC1CCCCC1)c1ccc(O)cc1	90*	-0.1	-5	92
SMILES	Mtb MbtI inh	AID504770	Mtb MenB inh	PV pol inh
CN(C)CCOC(=O)COc1ccc(Cl)cc1	-11	-0.3	68*!	99
COc1ccc(-c2n[nH]c(=S)n2/N=C/c2c(C)nn(-c3ccccc3)c2C)cc1OC	2	0.9	-17	101
Cc1cc(C)n(Cc2ccccc2)n1	-5	-0.3	.	101
CCOCCCNC(=O)CCC(=O)NNc1nc2ccccc2c2nc(C)nn12	.	.	.	36*
O=c1[nH]c(SCc2ccc(Cl)cc2Cl)nc2ccccc12	.	0.75	.	.
Cc1ccc(NC(=O)C2CCCN(S(=O)(=O)N3CCOCC3)C2)cc1Cl (stereo not drawn)	-11	-0.05	-19	104
CN(C)Cc1n[nH]c(=S)o1	90*	2	-19	75*
COc1ccc(NC(=O)Cn2nnc(-c3ccc(S(C)(=O)=O)cc3)n2)cc1	-9	0.05	-12	103
N#Cc1c(SCCCOc2ccccc2)sc2c(=O)[nH]c(=O)[nH]c12	.	-0.85	21*	103
Cc1ccccc1C=C1C(=O)N(C)C(=S)N(C)C1=O	72*	0.4	-125	98
Cc1nc(-c2cccs2)cs1	1	-0.2	.	100
N#CC1=C2SCN(C3CCCCC3)CN2C(=O)CC1c1ccc(Br)cc1 (stereo not drawn)	.	.	.	95
CCc1cc(C(=O)O)c(NC(=O)c2ccc(Br)cc2)s1	46	0.55	.	101
COc1cc(NC(C)CCCN)c2ncccc2c1 (stereo not drawn)	3	0.25	-4	58*!
O=C(NC1=NN(c2ccccc2)C(=O)C1)c1ccc(Br)s1	17	-0.15	2	100
O=C1c2ccccc2C(=O)N1Cc1ccco1	1	0.25	-7	103
O=C(O)CCC(=O)Nc1ccc(O)c(C(=O)O)c1	106	0	6	87*
